The whole screen tested about 10,000 compounds, of which about 320 (3.2%) were called active. The sample holds actives, similar compounds and a random draw of the others, so the mix is not that of the screen. A number with no mark means an inactive call. Rule as the data show it: active = CPE inhibition mostly above about 9.1% (no sharp cut-off); inactive = mostly below about 7.2%.

The test can be described thus: antivirals protecting cells from dengue CPE – CPE readout, HTS (AID 540333). As to conditions: Dengue virus CPE inhibition in host cells, at 20 µM; active compounds read high.
With `CC(C)c1ccc(NC(=O)COc2ccc(F)cc2C(=O)c2cnn(-c3ccccc3)c2)cc1`, the CPE inhibition was 1.51%.

Turning to `O=C1CCCc2c1cc(-c1ccccc1)n2-c1ccc(O)cc1`, the CPE inhibition is 1.72%.

`O=C(CCc1ccc(Oc2cc([N+](=O)[O-])cc([N+](=O)[O-])c2)cc1)N1CCCCCC1`: the CPE inhibition was 12.4% (active).

With `Cc1ccc([N+](=O)[O-])cc1S(=O)(=O)NCCc1c(C)[nH]c2ccccc12`, the CPE inhibition is 1.95%.

Take `N#Cc1c(NC(=S)NC(=O)c2ccccc2)sc2c1CCCC2`: the CPE inhibition is 1.09%.

For the compound `O=C(CCC(=O)NCCCc1ccccc1)NCCCc1ccccc1`, the CPE inhibition result was “inactive”.

Turning to `O=C1CC(N2C(=O)/C(=C/C=C/c3ccccc3)SC2=S)C(=O)N1c1ccccc1` (stereo not given), the CPE inhibition is 9.17% (active).

As for `COC(=O)CN1C(=S)N(Cc2ccccc2)C(=O)C1CC(=O)Nc1ccc(OC)cc1` (stereo not given), the CPE inhibition entry was “inactive”.

`COc1cc(C(=O)NC(=S)NC(C)C)cc(OC)c1OC`: the CPE inhibition entry was “inactive”.

For the compound `Cc1ccccc1-c1ccc(C(=O)NCc2ccccc2)o1`, the CPE inhibition entry was “inactive”.

Regarding `CCN1CCN(C(=S)NC(C)c2ccccc2)CC1` (stereo not given), the CPE inhibition entry was “inactive”.

Consider `COc1cc2c(cc1OC)C(=O)N1[C@H]3c4cc(Cl)ccc4OC[C@@H]3[C@H](c3ccccc3)[C@]1(C)C(=O)N2`, for which the CPE inhibition is 16.3% (active).

Regarding `Clc1ccc(CNCc2cccs2)c(Cl)c1`, the CPE inhibition is 0.01%.

With `CC(CCc1ccccc1)N1CCN(Cc2ccccc2)CC1` (stereo not given), the CPE inhibition entry was “inactive”.

For `CC(=O)O[C@H]1CC[C@@]2(C)[C@@H](CC[C@H]3[C@@H]4CC[C@H](C(C)O)[C@@]4(C)CC(=O)[C@@H]32)C1` (stereo not given in full), the CPE inhibition result is “inactive”.

Turning to `Cc1ccc(NC(=O)C(OC(=O)c2cc(C)oc2C)c2ccccc2)cc1` (stereo not given), the CPE inhibition was 18.4% (active).

As for `Cc1ccc(/C=C/C(=O)OCC(=O)Nc2ccccc2Sc2ccccc2)cc1`, the CPE inhibition entry is “inactive”.

As to `Cc1ccc2nc(N3CC(=O)Nc4ccccc43)nc(-c3ccccc3)c2c1`, the CPE inhibition was 1.55%.

On to `COc1cc(/C=C2/C(=O)NN(c3cccc(F)c3)C2=O)ccc1OC(=O)c1ccco1`, for which the CPE inhibition is 3.78%.

`CC(C)(C)OC(=O)NCC(=O)Oc1cc2oc(=O)cc(-c3ccccc3)c2cc1Cl`: the CPE inhibition was 24.3% (active).

For the compound `O=C(c1cnn(C(=O)COc2ccc(Cl)cc2)c1)c1ccccc1O`, the CPE inhibition entry was “inactive”.

`CC(C)OC(=O)c1c(NC(=O)CCC(=O)O)sc2c1CCCCC2`: the CPE inhibition result was “inactive”.

For `CC(NC(=O)COC(=O)[C@@H]1CCCN1S(=O)(=O)c1ccccc1F)C12CC3CC(CC(C3)C1)C2` (stereo not given in full), the CPE inhibition entry was “inactive”.

Take `Cc1ccc(NS(=O)(=O)c2ccc3c(c2)C(=O)c2ccccc2C3=O)c(C)c1`: the CPE inhibition was 4.82%.

As for `O=C(CCC(=O)N1CCN(S(=O)(=O)c2ccc(Cl)cc2)CC1)Nc1ccc2ccccc2c1`, the CPE inhibition was 11% (active).

As to `CCOC(=O)[C@H]1[C@H]2COc3ccc(Cl)cc3[C@@H]2N2C(=O)c3cc(F)c(F)cc3NC(=O)[C@@]12C`, the CPE inhibition is 18% (active).

`N#C/C(=C\c1cccn1-c1ccccc1)C(=O)NC1CCCCC1`: the CPE inhibition was 2.54%.

As for `CC(=O)c1ccc(NC(=O)CN2C(=O)/C(=C/C(C)=C/c3ccccc3)SC2=S)cc1`, the CPE inhibition is 0.22%.

On to `O=C(NCC1CCCO1)C(c1cccs1)N(Cc1ccccc1Cl)C(=O)c1ccc(-c2ccccc2)[nH]1` (stereo not given), for which the CPE inhibition is 16.9% (active).

Regarding `Cn1c(C=O)c(C#CC(C)(C)O)c2ccccc21`, the CPE inhibition was 4.96%.

With `CCOC(=O)CSc1ncnc2c1c(-c1ccccc1)cn2-c1ccc(OC)cc1`, the CPE inhibition was 2.07%.

For the compound `O=C(CSc1nc2ccccc2[nH]1)Nc1ccc2c(c1)CCC2`, the CPE inhibition is 2.09%.

As for `CC(=O)N1N=C(c2ccc(Br)cc2)OC1(C)CC(=O)Nc1ccccc1` (stereo not given), the CPE inhibition was 4.7%.

On to `CCOC(=O)c1sc(N/N=C/c2ccccc2)nc1C`, for which the CPE inhibition is 0.925%.

Consider `COCC(C)NC(=O)c1ccccc1[N+](=O)[O-]` (stereo not given), for which the CPE inhibition is 1.6%.

As to `CCCCOc1ccc(/C=C/C(=O)OCC(=O)NC(=O)NCC(C)C)cc1OCC`, the CPE inhibition entry is “inactive”.

On to `CC(C)(C)c1nnc(N/N=C/c2ccccc2)n(N)c1=O`, for which the CPE inhibition is 2.69%.

Regarding `Cc1cc(C(=O)N/N=C/c2cc(Br)cc([N+](=O)[O-])c2O)c2ccccc2n1`, the CPE inhibition was 0.34%.

Take `Cc1ccccc1C(=O)NCCCCc1ccccc1`: the CPE inhibition is 0.125%.

Consider `Clc1ccc2nc(-c3ccncc3)cc(-c3ccccc3)c2c1`, for which the CPE inhibition is 2.25%.

For `Cc1ccc(CC2SC(=Nc3ccccc3)N(c3ccccc3)C2=O)cc1` (stereo not given), the CPE inhibition was 4.75%.

Take `O=C(COC(=O)/C=C/c1ccc(OC(F)F)cc1)NCc1cccs1`: the CPE inhibition is 0.315%.

Consider `CCN(CC)c1ccc(C(=O)OCC(=O)Nc2sccc2C#N)cc1`, for which the CPE inhibition result is “inactive”.

On to `C/C(=N\Nc1nc(Cl)c(Cl)cc1Cl)c1ccc(S(=O)(=O)NCc2ccco2)cc1`, for which the CPE inhibition is 8.5% (active).

For the compound `Fc1ccc2nc(Nc3nc4cc5c(cc4s3)OCCO5)sc2c1`, the CPE inhibition is 9.35% (active).

As for `C=CCn1c(SCc2ccc(C(=O)Nc3nccs3)cc2)nnc1-c1ccc(C)c(Cl)c1`, the CPE inhibition was 0.44%.

Consider `O=C(Nc1cccc(Cl)c1)c1ccc(F)c(S(=O)(=O)NCc2ccc3c(c2)OCO3)c1`, for which the CPE inhibition is 5.79%.

On to `COc1cc(CNn2cn[nH]c2=S)cc(Cl)c1OCc1ccc(F)cc1`, for which the CPE inhibition result was “inactive”.

For the compound `Cc1ccc(N2C(=O)[C@@H]3C(C(=O)C(c4ccccc4)c4ccccc4)=NN[C@@H]3C2=O)cc1`, the CPE inhibition is 0.425%.

For `CC12CCC(C(=O)N(c3ccc(Cl)cc3)C1=O)C2(C)C` (stereo not given), the CPE inhibition result was “inactive”.

`Cc1cc(C(=O)OC(C(=O)Nc2ccc(C)c(Cl)c2)c2ccccc2)c(C)o1` (stereo not given): the CPE inhibition is 14.6% (active).

For `C=CC[C@]12CCc3sccc3C1N(c1ccc(C(=O)OCC)cc1)C2=O` (stereo not given in full), the CPE inhibition is 19.9% (active).

With `O=C(COC(=O)/C=C/c1ccccc1Cl)NC(=O)Cc1ccccc1`, the CPE inhibition was 0.12%.

With `COc1ccc(Cl)cc1NC(=O)CNc1ccccc1F`, the CPE inhibition was 0.95%.

For the compound `O=Cc1cc([N+](=O)[O-])ccc1N1CCOCC1`, the CPE inhibition was 0.035%.

On to `COc1ccc2c(c1)C(=O)N1[C@H]3c4cc(C)ccc4OC[C@@H]3[C@H](c3ccccc3)[C@]1(C)C(=O)N2`, for which the CPE inhibition was 14.5% (active).

Take `N/C(=N\OCC(=O)Nc1ccccc1)c1nonc1N`: the CPE inhibition was 0.24%.

As to `CCC(=O)Nc1ccc(NC(=O)/C=C/c2ccc(Cl)cc2)cc1`, the CPE inhibition was 21.6% (active).

With `COC(=O)c1cc(CNC(=O)c2ccc(O)c(Cl)c2)ccc1OC`, the CPE inhibition is 0.01%.

As for `O=C(NC1CCCc2ccccc21)c1ccc(Br)cc1` (stereo not given), the CPE inhibition was 3.09%.

As for `O=C(NC1CCCC1)C(c1ccncc1)N(Cc1ccccc1)C(=O)c1ccc(-c2ccccc2)[nH]1` (stereo not given), the CPE inhibition is 3.1%.

For `N#Cc1ccc(NC(=O)CCc2nc3ccccc3s2)cc1`, the CPE inhibition result was “inactive”.

For `Cc1ccc(NC(=O)Cc2ccc(Cl)c(Cl)c2)cc1S(=O)(=O)N(C)C`, the CPE inhibition was 11.7% (active).

For the compound `CC(C)C(=O)NC(=S)Nc1nnn(C)n1`, the CPE inhibition result is “inactive”.

For the compound `CCCCNC(=O)c1onc(CSc2ccc(F)c(F)c2)c1C(=O)NCCCC`, the CPE inhibition was 11.5% (active).

Take `Cc1ccc(-c2cc3nc(-c4ccc(Br)cc4)cc(N)n3n2)cc1`: the CPE inhibition is 8.6%.

As for `COC(=O)c1ccc(CNC(=O)COC(=O)C23CC4CC(CC(C4)C2)C3)cc1`, the CPE inhibition entry was “inactive”.

Regarding `COc1ccc2oc(=O)c(/C(C)=N/Nc3nc(-c4cc(C)ccc4C)cs3)cc2c1`, the CPE inhibition entry is “inactive”.

Turning to `CCCCCC[n+]1c(-c2ccccc2)csc1Nc1ccccc1`, the CPE inhibition is 7.19%.

`Cc1c(Cl)cccc1NC(=O)COC(=O)c1c2c(nc3ccccc13)CCN(Cc1ccccc1)C2`: the CPE inhibition was 0.23%.

Take `C/C(=N\Nc1ncc(Cl)cc1Cl)c1ccc(S(=O)(=O)NCc2ccco2)cc1`: the CPE inhibition result is “inactive”.

As to `Cc1cccc(NC(=S)N(Cc2cccs2)Cc2cc3cc(C)cc(C)c3[nH]c2=O)c1`, the CPE inhibition was 3.13%.

For the compound `CCOC1OC(=O)C(Cl)=C1Nc1ccc(C)cc1C` (stereo not given), the CPE inhibition is 0.385%.

As to `O=C(NNS(=O)(=O)c1ccc2ccccc2c1)NC1CCCCC1`, the CPE inhibition result is “inactive”.

For the compound `O=C(/C=C/c1ccc(Cl)cc1Cl)N(Cc1ccc(Cl)cc1)C1CCS(=O)(=O)C1` (stereo not given), the CPE inhibition was 29.6% (active).

For the compound `COc1ccc2c(c1)-c1nc(/N=C/c3ccc(O)c(OC)c3)sc1CC2`, the CPE inhibition is 1.8%.

Consider `O=C(c1cccc(NS(=O)(=O)c2ccc(F)c(F)c2)c1)N1CCN(C(c2ccccc2)c2ccccc2)CC1`, for which the CPE inhibition is 39.5% (active).

As for `COc1cc(/C=C2/C(=O)NN(c3cccc(C)c3)C2=O)ccc1OC(=O)c1ccco1`, the CPE inhibition is 8.68%.

Consider `O=S(=O)(NC1CCCCC1Nc1ccc(Cl)cc1)c1ccccc1` (stereo not given), for which the CPE inhibition was 12.2% (active).

For `CC1CC(C)CN(C(=O)C(NS(=O)(=O)c2ccc(Br)s2)c2ccccc2)C1` (stereo not given), the CPE inhibition was 24.6% (active).

With `Nc1c(C(=O)c2ccc(Cl)cc2)sc2nc3c(cc12)CCC3`, the CPE inhibition was 7.59%.

For `CCOP(=O)(OCC)C(Nc1ccccc1)c1cc(OC)ccc1OC` (stereo not given), the CPE inhibition result was “inactive”.

With `O=C(CSc1nc2ccccc2n1S(=O)(=O)c1cccc([N+](=O)[O-])c1)NCc1cccs1`, the CPE inhibition was 0.11%.

`Cc1ccc(NC(=O)c2cncc(Br)c2)cc1S(=O)(=O)N(C)C`: the CPE inhibition entry was “inactive”.

Turning to `CCO[C@@H]1OC(C(=O)O)=C[C@H](c2cn(C(C)=O)c3ccccc23)[C@H]1CCCO`, the CPE inhibition result was “inactive”.

As to `CC(=O)CSc1ccc(C(=O)O)cn1`, the CPE inhibition is 0.685%.

On to `CCOc1cc(/C=C/c2cc(C(=O)O)c3ccccc3n2)ccc1O`, for which the CPE inhibition is 0.055%.

Regarding `COc1ccc(-c2nn(-c3ccccc3)cc2/C=C(/C#N)C(N)=O)cc1[N+](=O)[O-]`, the CPE inhibition entry was “inactive”.

`Cc1ccccc1OCCNC(=O)/C=C/c1ccccc1`: the CPE inhibition result is “inactive”.

As to `C=CCOC(=O)C1=C[C@@H](c2ccc(C(F)(F)F)cc2)C[C@@H](OCCCCO)O1`, the CPE inhibition is 0.15%.

With `CC(C)c1ccccc1NC(=O)COC(=O)c1ccc(Cl)c(S(=O)(=O)N2CCCCCC2)c1`, the CPE inhibition was 0.87%.

Regarding `CC(=O)N1N=C(c2ccccc2)CC1c1cn(Cc2ccccc2)c2ccccc12` (stereo not given), the CPE inhibition is 6.58%.

As for `COc1ccc(-c2nn(-c3ccccc3)cc2/C=C(\C#N)S(=O)(=O)c2ccccc2)cc1OC`, the CPE inhibition is 0.055%.

Consider `O=C(COC(=O)C12CC3CC(CC(C3)C1)C2)Nc1ccc([N+](=O)[O-])cc1Br`, for which the CPE inhibition entry was “inactive”.

For the compound `C=CCOC(=O)C1=C(C)NC(SCC(N)=O)=C(C#N)C1c1cccs1` (stereo not given), the CPE inhibition was 0.32%.

Values taken from PubChem BioAssay AID540333 (Southern Research Specialized Biocontainment Screening …, 2011).
